The text below walks through data of PubChem BioAssay (NCATS).

Assay [1] in a line: qHTS profiling of the MIPE4 collection as inhibitors of Plasmodium falciparum (DD2) proliferation (AID 743345; call rule not given here). As to conditions: P. falciparum Dd2 in erythrocytes, SYBR Green DNA, 72 h. The essentials:
(§1)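 Parasite DNA was quantified by SYBR Green I fluorescence (ex 485, em 535 nm) after overnight lysis in saponin/Triton buffer at room temperature. Cultures at 0.3% parasitemia and 2.5% hematocrit were first exposed to compound for 72 h at 37 C; signals were normalised to artemisinin (0.29 uM) and vehicle wells.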
On the technique in general: Quantitative high-throughput screening tests each substance at several concentrations.

Assay [2] in a line: qHTS profiling of the MIPE4 collection as inhibitors of Plasmodium falciparum (DD2) proliferation (Rep 2) (AID 743346; call rule not given here). The conditions noted are these: P. falciparum Dd2 in erythrocytes, SYBR Green DNA, 72 h. The procedure, abridged:
as §1

Assay [3] is described as follows: qHTS profiling of the MIPE4 collection as inhibitors of Plasmodium falciparum (HB3) proliferation (AID 743347; call rule not given here;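 note: plate controls were DMSO vehicle wells for no effect and artemisinin wells for full effect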). As to conditions: P. falciparum HB3 in erythrocytes, SYBR Green DNA, 72 h. The procedure, abridged: as §1
A short description of assay [4]: High-throughput drug toxicity screening in the BPDCN cell line Gen2.2 (AID 1224824; call rule not given here;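 note: cells exposed to compounds for 48 h before reading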). The conditions noted are these: Gen2.2 BPDCN cells; at 45.8 µM (top of the series) unless noted. The essentials:
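Seed 500 exponentially growing Gen2.2 cells/well; add compounds by pin tool; incubate 48 h, 37 °C, 5% CO2; add CellTiter-Glo, 15 min RT; read luminescence. % activity vs DMSO (100%) and bortezomib (0%).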

Assay [5] in a line: High-throughput drug toxicity screening in the BPDCN cell line Cal-1 (AID 1224825; call rule not given here). The conditions noted are these: Cal-1 BPDCN cell viability, qHTS; at 45.8 µM (top of the series) unless noted. The essentials:
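CellTiter-Glo luminescence after 48 h compound exposure; percent activity scaled with DMSO as 100% and bortezomib (9.2 uM final) as 0%. Cal-1 cells seeded at 500/well in RPMI, 10% FBS, no phenol red.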

A short description of assay [6]: qHTS assay for measurement of the activity of small molecule inhibitors on Zika virus induced Caspase-3 activity in human iPSC derived neural progenitor cells (hNPCs) (AID 1224857). Note: nearly all actives have a fitted effect of over 65% in size. Note: potency is the fitted concentration of half-maximal effect. The essentials:
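Pretreat hNPCs with compound 1 h; infect ZIKV 2 FFU/cell; 6 h 37 C, 5% CO2; Caspase-Glo 3/7, 30 min RT; luminescence; normalize to no-virus and virus-only wells.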

A short description of assay [7]: qHTS assay for measurement of the activity of small molecule inhibitors on Zika virus induced Caspase-3 activity in human astrocytoma cells (AID 1224859). Note: potency is the fitted concentration of half-maximal effect. The essentials: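 Human SNB-19 astrocytoma cells in RPMI 1640 with 10% FBS receive compound one hour ahead of Zika virus at 2 FFU/cell. After 6 h infection, caspase-3/7 activity is detected by Caspase-Glo luminescence.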

The nature of assay [8]: qHTS Screen of the MIPE 4.0 Collection Against Ewings Sarcoma (EW8) (AID 1259255).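 For viability: 100% = DMSO-treated cells and 0% = medium-only wells without cells.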 Note: nearly all actives have a fitted effect of over 35% in size. Note: potency is the fitted concentration of half-maximal effect. The essentials:
(§2)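 Dose series incubated 48 h with cells in RPMI plus 5% FBS, glutamine and penicillin/streptomycin; cell viability then quantified via CellTiter-Glo.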

Assay [9] is described as follows: qHTS assay to identify small molecule inhibitors of chordoma cells - UCH-1 (AID 1259355). Note: % is set by controls: 0 for no effect and ±100 for the full control effect; nearly all actives have a fitted effect of over 55% in size. The essentials: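 Screening used approved and investigational drugs in 15-point titration against 800 seeded cells per well. A fixed combination of auranofin with camptothecin, doxorubicin, rubitecan and topotecan followed compound addition, and growth was scored by CellTiter-Glo after 48hr.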

A short description of assay [10]: qHTS assay to identify small molecule inhibitors of chordoma cells - UCH-2 (AID 1259356). Note: % is set by controls: 0 for no effect and ±100 for the full control effect.
Assay [11] can be described thus: qHTS Screen of the MIPE 4.0 Collection Against Ewings Sarcoma (RDES) (AID 1259252).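 Note: 100% = DMSO-treated cells and 0% = medium-only wells without cells; nearly all actives have a fitted effect of over 35% in size.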 The essentials: as §2
Assay [12] is described as follows: qHTS Screen of the MIPE 4.0 Collection Against Ewings Sarcoma (TC32) (AID 1259256).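 Note: 100% = DMSO-treated cells and 0% = medium-only wells without cells; nearly all actives have a fitted effect of over 45% in size.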 The essentials: as §2
The nature of assay [13]: qHTS Screen of the MIPE 4.0 Collection Against Ewings Sarcoma (TC71) (AID 1259253). Note: nearly all actives have a fitted effect of over 40% in size. Note: potency is the fitted concentration of half-maximal effect. The procedure, abridged:
as §2

A short description of assay [14]: P-glycoprotein substrates identified in KB-3-1 adenocarcinoma cell line, qHTS therapeutic library screen (AID 1346986). Note: nearly all actives have a fitted effect of over 60% in size.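 Note: potency is the fitted concentration of half-maximal effect; potency is for cytotoxicity meaning loss of cell viability.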 The essentials: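 Viability by CellTiter-Glo after 72 h compound exposure at 37 degree C, 5% CO2. Cytotoxic call: curve class -1.1 to -2.4, maximum response >50%, AC50 < 10 uM, compared across KB-3-1 and P-gp-overexpressing KB-8-5-11.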
The mark [15] stands for this setting: at 28.5 µM (top of the series) unless noted.

Records with an inconclusive call do not appear. Some compounds were tested as several samples or in several runs, with calls that do not always agree. Activity calls are given as the source filed them. Unless noted, calls come from the whole dose curve; as a rule, active = well fitted curve in the direction sought with a large enough effect; inconclusive = small, poorly fitted or top-dose-only effect, or another doubt; inactive = no such curve, though single readings can be large; an effect the other way counts as inactive or inconclusive.

Regarding `Cc1ncc([N+](=O)[O-])n1CC(C)O` (stereo unspecified), the parasite growth remaining, % of DMSO control (lower = more inhibition) in [1] (setting [15]) turned out to be 95.7%. The parasite growth, % of control (lower = inhibition) in assay [2] (setting [15]) was determined as 94.8%. For the same compound, the growth, % of control in [3] (setting [15]) worked out at 99.2%. In addition, the cell viability, % of control (lower = more cytotoxic) in assay [4] came to 120%. In addition, the viability (% of control) in [5] is 98.4%. For the same compound, the Potency result in [6], in [7], in [8], in assay [9] and in assay [10] was “inactive” each time.

In the case of `Cc1nc(-c2ccc(OCC(C)C)c(C#N)c2)sc1C(=O)O`, in [1] (setting [15]), the parasite growth remaining, % of DMSO control (lower = more inhibition) stood at 91.7%. Also, the parasite growth, % of control (lower = inhibition) in [2] (setting [15]) came to 43.1%. The compound also registered a growth, % of control in assay [3] (setting [15]) of 62%. In addition, the cell viability, % of control (lower = more cytotoxic) in assay [4] was found to be 41.7%. Besides, the viability (% of control) in assay [5] worked out at 105%. The Potency is 5.26 µM (active) and inactive in assay [6]; 4.18 µM (active) in assay [7]. The Potency result in assay [11], in [8] and in [12] was “inactive” each time.

As to `CCCCCCCCOc1ccccc1C(=O)Nc1ccc(C(=O)OCC[N+](C)(CC)CC)cc1`, the parasite growth remaining, % of DMSO control (lower = more inhibition) in assay [1] (setting [15]) is 5.8%. Besides, in assay [2] (setting [15]), the parasite growth, % of control (lower = inhibition) came to 26.3%. The compound further yielded a growth, % of control in assay [3] (setting [15]) of 8.46%. Moreover, the cell viability, % of control (lower = more cytotoxic) in [4] turned out to be 52.3%. Also, in assay [5], the viability (% of control) came to 14.9%. The Potency in [6] was 16.6 µM (active) and inactive; in [8], 16600 nM (active). Also, the Potency entry in assay [7], in [11], in assay [9] and in [10] was “inactive” each time.

Turning to `CC(S)C(=O)NCC(=O)O` (stereo unspecified), the parasite growth remaining, % of DMSO control (lower = more inhibition) in assay [1] (setting [15]) was 123%. Also, the parasite growth, % of control (lower = inhibition) in assay [2] (setting [15]) came out at 91.7%. Further, the growth, % of control in assay [3] (setting [15]) came to 95.5%. Besides, the cell viability, % of control (lower = more cytotoxic) in assay [4] stood at 104%. Also, the viability (% of control) in assay [5] worked out at 100%. Besides, the Potency result in assay [6], in [7], in assay [8], in assay [12], in assay [9] and in [10] was “inactive” each time.

Turning to `CCC1=C(C)CN(C(=O)NCCc2ccc(S(=O)(=O)NC(=O)NC3CCC(C)CC3)cc2)C1=O` (stereo unspecified), in [1] (setting [15]), the parasite growth remaining, % of DMSO control (lower = more inhibition) worked out at 91.8%. For the same compound, the parasite growth, % of control (lower = inhibition) in assay [2] (setting [15]) was 85.1%. In [3] (setting [15]), this compound gave a growth, % of control of 99.4%. Besides, in assay [4], the cell viability, % of control (lower = more cytotoxic) worked out at 114%. Also, the viability (% of control) in assay [5] is 118%. For the same compound, the Potency result in assay [6], in assay [7], in [13], in assay [8], in assay [12] and in [10] was “inactive” in each case.

With `CC1Cc2ccccc2N1NC(=O)c1ccc(Cl)c(S(N)(=O)=O)c1` (stereo unspecified), in assay [3] (setting [15]), the growth, % of control worked out at 48.2%. The cell viability, % of control (lower = more cytotoxic) in assay [4] is 106%. In addition, the viability (% of control) in assay [5] was determined as 104%. The Potency result in assay [6], in assay [7] and in assay [10] was “inactive” throughout. The Potency in assay [13] is 20900 nM (active).

In the case of `O=C(O)c1cccc(-c2noc(-c3ccccc3F)n2)c1`, the parasite growth remaining, % of DMSO control (lower = more inhibition) in assay [1] (setting [15]) is 96.1%. Further, in [2] (setting [15]), the parasite growth, % of control (lower = inhibition) was 41.6%. The growth, % of control in assay [3] (setting [15]) is 99.8%. In [4], the cell viability, % of control (lower = more cytotoxic) was determined as 41.1%. Moreover, the viability (% of control) in [5] worked out at 93.8%. Also, the Potency entry in [6], in [7], in assay [12], in assay [9] and in assay [10] was “inactive” in each case.

Regarding `CC(C)c1ccc2oc3nc(N)c(C(=O)O)cc3c(=O)c2c1`, the parasite growth remaining, % of DMSO control (lower = more inhibition) in assay [1] (setting [15]) was determined as 91.1%. In addition, the parasite growth, % of control (lower = inhibition) in assay [2] (setting [15]) stood at 71.7%. Besides, the growth, % of control in [3] (setting [15]) was determined as 74%. For the same compound, the cell viability, % of control (lower = more cytotoxic) in [4] was found to be 98.6%. The viability (% of control) in assay [5] turned out to be 97.4%. The Potency in [6] is 1.66 µM (active) and inactive; in assay [7], 1.32 µM (active) and inactive. Also, the Potency entry in assay [12], in [9], in [10] and in assay [14] was “inactive” each time.

With `CCCCN(CCCC)CCC(O)c1cc2c(Cl)cc(Cl)cc2c2cc(C(F)(F)F)ccc12` (stereo unspecified), the parasite growth remaining, % of DMSO control (lower = more inhibition) in assay [1] (at 9.64 µM (top of the series)) is 8.22%; in [1] (at 28.5 µM (top of the series)), 7.14%. Also, the parasite growth, % of control (lower = inhibition) in [2] (at 9.64 µM (top of the series)) was determined as 11%; in assay [2] (at 28.5 µM (top of the series)), 10.3%. Moreover, the growth, % of control in assay [3] (at 9.64 µM (top of the series)) amounted to 5.69%; in assay [3] (at 28.5 µM (top of the series)) it was 7.8%. For the same compound, in assay [4], the cell viability, % of control (lower = more cytotoxic) was 34.8%. Further, in [5], the viability (% of control) is 64.8%. Moreover, the Potency result in assay [6], in [7], in assay [11], in assay [8] and in assay [10] was “inactive” throughout.

As to `CCCOc1ccc2nc(NC(=O)OC)[nH]c2c1`, in assay [1] (setting [15]), the parasite growth remaining, % of DMSO control (lower = more inhibition) was found to be 92%. The parasite growth, % of control (lower = inhibition) in assay [2] (setting [15]) worked out at 126%. Moreover, the growth, % of control in [3] (setting [15]) was 99.5%. In addition, the cell viability, % of control (lower = more cytotoxic) in assay [4] was determined as 86.8%. For the same compound, the viability (% of control) in assay [5] came out at 14.2%. Moreover, the Potency result in assay [6], in [7], in assay [12] and in [10] was “inactive” in each case. Further, the Potency in assay [13] was 9.3 nM (active); in assay [8], 6.6 nM (active); in assay [14], 291 nM (active).
